Source: PubChem BioAssay (Tox21)
“And” between values parts separate entries of the source, which are not always exact repeats. Equal entries are not always repeated. Results filed as inconclusive are left out. The source made the active and inactive calls. Calls come from the whole dose curve; as a rule, active = well fitted curve in the direction sought with a large enough effect in the repeat runs; inconclusive = weak or mixed curves; inactive = no such curve, though single readings can be large; an effect the other way counts as inactive or inconclusive. Positions of bridges follow the written chain, without caps; N, C: chain ends. Non-standard residues stand in square brackets, D forms with d. Residues, ends and D or L forms follow the SMILES beside them. *: point of attachment. X1 = CC[C@@H](C)[C@@H](N)C1=N[C@H](C(=O)*)CS1; d(aIle) = CC[C@H](C)[C@@H](N)C(=O)O; dOrn = NCCC[C@@H](N)C(=O)O

Assays:
[1] = Caspase-3/7 induction in CHO-K1 cells by small molecules, qHTS assay (AID 1346980); note: nearly all actives have a fitted effect of over 15% in size; note: potency is the fitted concentration of half-maximal effect
Procedure, shortened: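 Wild-type CHO-K1 cells exposed to compounds for 17hr at 37 C, 5% CO2. Caspase-3/7 activity then measured by Caspase-Glo 3/7 luminescence after 30min at room temperature.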

[2] = Caspase-3/7 induction in HepG2 cells by small molecules, qHTS cell viability counter screen (AID 1346981); note: series mostly up to about 92 µM; nearly all actives have a fitted effect of over 30% in size
Procedure, shortened: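 Steps: seed 2,000 HepG2 cells per well; incubate 5 hr at 37 C; pin-add compounds in DMSO; incubate 16 hr; add CellTiter-Fluor; after 1 hr at 37 C and 5% CO2, read fluorescence.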

[3] = molecular target: Nuclear receptor subfamily 1 group I member 2 (Homo sapiens) (UniProt O75469); assay: Human pregnane X receptor (PXR) small molecule agonists, qHTS assay (AID 1346982); note: nearly all actives have a fitted effect of over 35% in size; note: potency is the fitted concentration of half-maximal effect
Sequence of Nuclear receptor subfamily 1 group I member 2 (Homo sapiens) (O75469 whole entry, looked up): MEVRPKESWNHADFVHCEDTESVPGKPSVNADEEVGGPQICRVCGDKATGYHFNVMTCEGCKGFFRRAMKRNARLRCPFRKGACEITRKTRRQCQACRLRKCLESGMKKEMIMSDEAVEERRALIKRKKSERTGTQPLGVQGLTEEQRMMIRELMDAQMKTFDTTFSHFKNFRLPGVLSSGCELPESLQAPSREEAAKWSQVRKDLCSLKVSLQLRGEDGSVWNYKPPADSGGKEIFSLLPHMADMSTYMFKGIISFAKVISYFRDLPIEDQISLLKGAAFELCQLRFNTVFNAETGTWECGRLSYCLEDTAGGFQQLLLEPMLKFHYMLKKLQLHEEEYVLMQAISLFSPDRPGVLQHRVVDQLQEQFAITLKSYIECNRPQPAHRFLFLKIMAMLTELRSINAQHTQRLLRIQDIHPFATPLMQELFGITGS
Procedure, shortened: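 Agonist mode qHTS: PXR-Luc HepG2 cells plated 5 hr before DMSO-dissolved compounds were pinned in, cultured 24 hr at 37 C, 5% CO2; ONE-Glo luminescence readout.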

[4] = molecular target: Cytochrome P450 2C9 (Homo sapiens) (UniProt P11712); assay: Cytochrome P450 Family 2 Subfamily C Member 9 (CYP2C9) small molecule antagonists: luciferase reporter qHTS assay (AID 1671198); note: nearly all actives have a fitted effect of over 50% in size; note: potency is the fitted concentration of half-maximal effect
Sequence of Cytochrome P450 2C9 (Homo sapiens) (P11712 whole entry, looked up): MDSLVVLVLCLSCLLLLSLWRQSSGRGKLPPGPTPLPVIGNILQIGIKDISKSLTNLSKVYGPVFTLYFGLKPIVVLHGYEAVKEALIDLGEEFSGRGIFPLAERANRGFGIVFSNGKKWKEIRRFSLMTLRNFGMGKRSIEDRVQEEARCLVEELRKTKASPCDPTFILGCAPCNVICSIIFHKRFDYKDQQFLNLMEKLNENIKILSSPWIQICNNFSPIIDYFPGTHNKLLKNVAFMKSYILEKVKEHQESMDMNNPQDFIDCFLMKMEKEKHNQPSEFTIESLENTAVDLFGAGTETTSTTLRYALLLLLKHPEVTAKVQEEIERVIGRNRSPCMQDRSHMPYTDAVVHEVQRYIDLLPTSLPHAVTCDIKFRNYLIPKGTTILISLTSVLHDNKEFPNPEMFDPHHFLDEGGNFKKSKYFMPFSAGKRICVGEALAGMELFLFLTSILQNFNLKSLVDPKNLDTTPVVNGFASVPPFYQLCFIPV
Procedure, shortened: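 P450-Glo proluciferin substrate with CYP2C9 enzyme; 10 min RT preincubation, then NADPH regeneration 1 h at 37C; luciferin detection reagent 20 min RT, luminescence in relative luminescence units.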

[5] = molecular target: Voltage-gated inwardly rectifying potassium channel KCNH2 (Homo sapiens) (UniProt Q12809); assay: Human Ether-a-go-go-Related Gene (hERG) channel small molecule antagonists: fluorescence cell-based qHTS assay (AID 1671200); note: nearly all actives have a fitted effect of over 50% in size; note: potency is the fitted concentration of half-maximal effect
Sequence of Voltage-gated inwardly rectifying potassium channel KCNH2 (Homo sapiens) (Q12809 whole entry, looked up): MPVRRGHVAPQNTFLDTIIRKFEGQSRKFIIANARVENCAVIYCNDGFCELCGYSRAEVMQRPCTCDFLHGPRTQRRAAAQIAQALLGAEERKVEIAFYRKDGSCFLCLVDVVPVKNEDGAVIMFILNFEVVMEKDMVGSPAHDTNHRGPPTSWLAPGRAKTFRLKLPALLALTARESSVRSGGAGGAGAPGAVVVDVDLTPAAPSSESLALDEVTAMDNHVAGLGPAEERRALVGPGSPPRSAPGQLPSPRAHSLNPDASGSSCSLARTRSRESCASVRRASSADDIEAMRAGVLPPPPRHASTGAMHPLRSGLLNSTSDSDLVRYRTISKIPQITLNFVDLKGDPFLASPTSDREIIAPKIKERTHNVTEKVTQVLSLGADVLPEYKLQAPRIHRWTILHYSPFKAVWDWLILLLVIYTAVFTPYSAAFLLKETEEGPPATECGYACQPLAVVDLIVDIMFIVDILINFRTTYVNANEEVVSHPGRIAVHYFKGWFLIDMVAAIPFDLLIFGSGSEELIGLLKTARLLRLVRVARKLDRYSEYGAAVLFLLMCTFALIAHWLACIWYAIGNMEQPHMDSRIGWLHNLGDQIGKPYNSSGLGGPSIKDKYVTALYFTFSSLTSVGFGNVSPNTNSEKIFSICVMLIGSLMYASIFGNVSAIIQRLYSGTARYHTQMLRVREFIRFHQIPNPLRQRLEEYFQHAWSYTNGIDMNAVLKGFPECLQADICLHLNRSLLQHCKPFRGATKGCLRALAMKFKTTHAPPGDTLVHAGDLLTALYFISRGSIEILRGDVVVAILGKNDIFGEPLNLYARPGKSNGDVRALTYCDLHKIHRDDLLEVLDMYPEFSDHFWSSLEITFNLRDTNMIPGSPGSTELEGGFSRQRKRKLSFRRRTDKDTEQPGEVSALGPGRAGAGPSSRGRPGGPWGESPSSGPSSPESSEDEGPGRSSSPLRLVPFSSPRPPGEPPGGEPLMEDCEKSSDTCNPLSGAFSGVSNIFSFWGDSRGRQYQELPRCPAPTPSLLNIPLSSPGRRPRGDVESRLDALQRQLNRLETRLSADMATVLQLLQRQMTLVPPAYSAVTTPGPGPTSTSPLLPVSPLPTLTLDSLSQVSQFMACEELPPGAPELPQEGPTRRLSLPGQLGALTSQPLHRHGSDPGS
Procedure, shortened: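 In this thallium-flux screen, overnight-cultured U2OS cells bearing the channel are dye-loaded in darkness for an hour, rested 10 min at room temperature, and then monitored kinetically at 480/540 nm for two minutes post-stimulus.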

[6] = molecular target: Cytochrome P450 3A4 (Homo sapiens) (UniProt P08684); assay: Cytochrome P450 Family 3 Subfamily A Member 4 (CYP3A4) small molecule antagonists: luciferase reporter qHTS assay (AID 1671201); note: nearly all actives have a fitted effect of over 50% in size; note: potency is the fitted concentration of half-maximal effect
Sequence of Cytochrome P450 3A4 (Homo sapiens) (P08684 whole entry, looked up): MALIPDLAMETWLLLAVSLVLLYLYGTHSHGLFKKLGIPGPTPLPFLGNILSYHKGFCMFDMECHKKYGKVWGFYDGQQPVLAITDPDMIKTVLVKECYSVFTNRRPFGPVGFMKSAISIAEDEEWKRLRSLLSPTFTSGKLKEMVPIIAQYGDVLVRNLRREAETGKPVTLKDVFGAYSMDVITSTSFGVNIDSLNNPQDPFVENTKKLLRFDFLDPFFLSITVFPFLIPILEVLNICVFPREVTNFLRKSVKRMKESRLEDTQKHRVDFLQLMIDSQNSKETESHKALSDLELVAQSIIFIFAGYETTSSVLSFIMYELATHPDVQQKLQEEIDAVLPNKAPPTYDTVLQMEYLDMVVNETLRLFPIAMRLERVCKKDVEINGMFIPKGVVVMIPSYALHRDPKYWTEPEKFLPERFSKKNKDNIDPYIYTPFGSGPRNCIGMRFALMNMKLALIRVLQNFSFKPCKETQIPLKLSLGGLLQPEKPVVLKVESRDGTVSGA
Procedure, shortened: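 CYP3A4 activity was followed with a P450-Glo proluciferin substrate. Test compounds in DMSO were preincubated 10 min; NADPH regeneration then ran 1 h, and light output was read 20 min after detection reagent.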

[7] = molecular target: Cytochrome P450 1A2 (Homo sapiens) (UniProt P05177); assay: Cytochrome P450 Family 1 Subfamily A Member 2 (CYP1A2) small molecule antagonists: luciferase reporter qHTS assay (AID 1671199); note: nearly all actives have a fitted effect of over 50% in size; note: potency is the fitted concentration of half-maximal effect
Sequence of Cytochrome P450 1A2 (Homo sapiens) (P05177 whole entry, looked up): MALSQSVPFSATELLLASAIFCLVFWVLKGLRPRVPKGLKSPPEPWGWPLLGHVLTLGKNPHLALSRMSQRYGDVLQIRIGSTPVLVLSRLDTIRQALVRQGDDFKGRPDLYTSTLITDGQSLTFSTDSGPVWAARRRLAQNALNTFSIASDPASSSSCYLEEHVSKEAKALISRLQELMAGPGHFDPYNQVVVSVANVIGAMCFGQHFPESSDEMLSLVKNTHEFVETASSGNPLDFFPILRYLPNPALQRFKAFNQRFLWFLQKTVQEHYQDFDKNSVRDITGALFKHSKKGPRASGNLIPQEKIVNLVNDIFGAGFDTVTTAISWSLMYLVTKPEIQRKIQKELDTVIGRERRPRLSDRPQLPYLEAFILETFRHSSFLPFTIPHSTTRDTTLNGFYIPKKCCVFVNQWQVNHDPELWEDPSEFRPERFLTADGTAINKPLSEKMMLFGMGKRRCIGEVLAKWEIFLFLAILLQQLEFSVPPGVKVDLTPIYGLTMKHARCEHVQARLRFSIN
Procedure, shortened: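 Inhibition of CYP1A2 conversion of proluciferin to luciferin, detected by luminescence. Reaction run 1 h at room temperature with NADPH regeneration after brief compound preincubation.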

[8] = molecular target: Nuclear receptor subfamily 1 group I member 2 (Rattus norvegicus) (UniProt Q9R1A7); assay: Rat pregnane X receptor (rPXR) activation by small molecules, qHTS assay (AID 1346983); conditions: rPXR luciferase reporter cells, One-Glo luminescence, 24 h; max activation: hits give high values; note: nearly all actives have a fitted effect of over 20% in size; note: potency is the fitted concentration of half-maximal effect
Sequence of Nuclear receptor subfamily 1 group I member 2 (Rattus norvegicus) (Q9R1A7 whole entry, looked up): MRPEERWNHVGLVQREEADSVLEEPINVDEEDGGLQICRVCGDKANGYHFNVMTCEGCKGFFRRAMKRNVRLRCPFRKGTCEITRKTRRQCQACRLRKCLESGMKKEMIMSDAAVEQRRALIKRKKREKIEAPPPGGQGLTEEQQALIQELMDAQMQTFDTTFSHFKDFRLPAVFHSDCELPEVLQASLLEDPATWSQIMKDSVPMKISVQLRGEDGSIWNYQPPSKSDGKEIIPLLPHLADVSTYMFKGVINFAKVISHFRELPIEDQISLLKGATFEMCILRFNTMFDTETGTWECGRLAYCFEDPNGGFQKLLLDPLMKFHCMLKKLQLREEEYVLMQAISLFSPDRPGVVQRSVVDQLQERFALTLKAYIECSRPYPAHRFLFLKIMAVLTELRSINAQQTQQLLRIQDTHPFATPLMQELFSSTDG
Procedure, shortened: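 Cell-based rPXR activation assay: rPXR cells, 2,000 per well, rested 5hr at 37 C, then exposed to compounds in DMSO for 24 hr at 37 C. Luciferase activity read by One-Glo luminescence after 30 min at room temperature.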

[9] = molecular target: Nuclear receptor subfamily 1 group I member 2 (Homo sapiens) (UniProt O75469); assay: CYP3A4 induction through human pregnane X receptor (PXR) by small molecules, qHTS assay (AID 1346984); note: nearly all actives have a fitted effect of over 40% in size
Procedure, shortened: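 Steps: seed DPX-2 cells, 5 hr at 37C; pin-transfer compounds; 24 hr at 37C; add Luciferin-IPA (3uM final), 3 hr at 37C; add One-Glo, 30 min RT; read luminescence.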

[10] = molecular target: Cytochrome P450 2D6 (Homo sapiens) (UniProt P10635); assay: Cytochrome P450 Family 2 Subfamily D Member 6 (CYP2D6) small molecule antagonists: luciferase reporter qHTS assay (AID 1671196); note: nearly all actives have a fitted effect of over 50% in size; note: potency is the fitted concentration of half-maximal effect
Sequence of Cytochrome P450 2D6 (Homo sapiens) (P10635 whole entry, looked up): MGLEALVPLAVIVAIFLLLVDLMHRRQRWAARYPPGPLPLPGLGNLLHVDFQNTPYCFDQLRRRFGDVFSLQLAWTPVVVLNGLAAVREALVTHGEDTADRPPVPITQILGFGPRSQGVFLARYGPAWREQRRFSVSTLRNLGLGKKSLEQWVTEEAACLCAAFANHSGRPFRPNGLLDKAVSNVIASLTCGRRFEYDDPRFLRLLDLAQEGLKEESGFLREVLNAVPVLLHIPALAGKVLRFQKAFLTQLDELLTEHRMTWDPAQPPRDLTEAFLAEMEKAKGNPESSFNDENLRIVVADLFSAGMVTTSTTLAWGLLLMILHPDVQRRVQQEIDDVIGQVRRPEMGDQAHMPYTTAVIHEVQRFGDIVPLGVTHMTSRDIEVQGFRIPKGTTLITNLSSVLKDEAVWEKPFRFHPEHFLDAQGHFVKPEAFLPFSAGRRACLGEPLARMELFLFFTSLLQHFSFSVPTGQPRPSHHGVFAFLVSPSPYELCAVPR
Procedure, shortened: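 P450-Glo format: CYP2D6 converts a proluciferin substrate to luciferin in an NADPH-driven reaction lasting 1 h at room temperature. Light output, proportional to CYP2D6 activity, reflects interference by test chemicals.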

[11] = molecular target: Cytochrome P450 2C19 (Homo sapiens) (UniProt P33261); assay: Cytochrome P450 Family 2 Subfamily C Member 19 (CYP2C19) small molecule antagonists: luciferase reporter qHTS assay (AID 1671197); note: nearly all actives have a fitted effect of over 65% in size; note: potency is the fitted concentration of half-maximal effect
Sequence of Cytochrome P450 2C19 (Homo sapiens) (P33261 whole entry, looked up): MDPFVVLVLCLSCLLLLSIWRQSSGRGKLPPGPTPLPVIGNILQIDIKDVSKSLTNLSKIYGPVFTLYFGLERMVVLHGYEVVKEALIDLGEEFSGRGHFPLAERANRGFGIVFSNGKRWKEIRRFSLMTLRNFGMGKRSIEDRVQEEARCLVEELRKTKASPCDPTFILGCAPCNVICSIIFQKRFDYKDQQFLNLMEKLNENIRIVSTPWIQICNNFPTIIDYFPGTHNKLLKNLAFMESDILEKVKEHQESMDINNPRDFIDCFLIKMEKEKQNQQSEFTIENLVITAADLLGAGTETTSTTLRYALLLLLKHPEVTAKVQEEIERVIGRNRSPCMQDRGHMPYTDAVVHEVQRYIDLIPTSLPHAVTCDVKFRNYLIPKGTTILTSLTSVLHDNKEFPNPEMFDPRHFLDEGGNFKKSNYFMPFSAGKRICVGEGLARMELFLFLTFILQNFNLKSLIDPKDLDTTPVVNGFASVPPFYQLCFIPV
Procedure, shortened: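 Inhibition of CYP2C19 was scored from loss of luminescence in a P450-Glo proluciferin substrate assay, NADPH-started and run 1 h at 37C, with ketoconazole as positive control.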

[12] = molecular target: Nuclear receptor subfamily 1 group I member 2 (Homo sapiens) (UniProt O75469); assay: Human pregnane X receptor (PXR) activation by small molecules, qHTS assay (AID 1346985); note: nearly all actives have a fitted effect of over 40% in size; note: potency is the fitted concentration of half-maximal effect
Procedure, shortened: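 DPX-2 cells (HepG2 co-transfected with a PXR response element and a CYP3A4-promoter luciferase construct) were seeded at 2,000 per well, rested 5 hr at 37C, then exposed to DMSO-dissolved compounds for 24 hr. Activation was read as luciferase luminescence.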
% is set by controls: 0 for no effect and ±100 for the full control effect.

Oc1ccc2c(c1)CCC2
inactive: Potency [1] | Potency [2] | Potency [3] | Potency [4] | Potency [5] | Potency [6]

CC(C)=NNC(N)=S
inactive: Potency [1] | Potency [2] | Potency [4] | Potency [5] | Potency [6]
active: Potency [7] 71 µM

Cc1ccc2sc3cccc(C)c3c2c1
active: Potency [7] 2.52 µM
inactive: Potency [1] | Potency [2] | Potency [3] | Potency [4] | Potency [5] | Potency [6]

O=[N+]([O-])c1ccc(O)c2ncccc12
active: Potency [1] 5.96 µM | Potency [3] 29.8 µM | Potency [4] 38.9 µM
inactive: max activation [8] -6.55% | Potency [9] | Potency [10] | Potency [7] | Potency [5]

Nc1ccc2c(S(=O)(=O)O)cccc2c1S(=O)(=O)O
inactive: Potency [1] | Potency [2] | Potency [3] | Potency [11] | Potency [7] | Potency [5] | Potency [6]

CCn1c2ccccc2c2ccccc21
inactive: Potency [1] | Potency [2] | Potency [3] | Potency [5] | Potency [6]
active: Potency [11] 22.4 µM | Potency [7] 3.99 µM

COc1cc([C@@H]2c3cc4c(cc3[C@@H](O[C@@H]3O[C@@H]5CO[C@@H](C)O[C@H]5[C@H](O)[C@H]3O)[C@H]3COC(=O)[C@H]23)OCO4)cc(OC)c1O
inactive: Potency [1] | Potency [2] | Potency [5]

CCSCC
inactive: Potency [1] | Potency [2] | Potency [10] | Potency [11] | Potency [4] | Potency [7] | Potency [5] | Potency [6]

Clc1nc(C(Cl)(Cl)Cl)c(Cl)c(Cl)c1Cl
active: Potency [1] 30.6 µM | Potency [10] 31.7 µM | Potency [11] 31.7 µM | Potency [4] 35.6 µM | Potency [7] 2.52 µM | Potency [5] 49 µM | Potency [6] 3.99 µM
inactive: Potency [3]

Cc1ccc(Cl)c(N)c1Cl
inactive: Potency [1] | Potency [2] | Potency [11] | Potency [4] | Potency [5] | Potency [6]

CC(C)(c1ccc(Oc2ccc(N)cc2)cc1)c1ccc(Oc2ccc(N)cc2)cc1
active: Potency [3] 61.1 µM | Potency [11] 7.96 µM | Potency [4] 2.52 µM | Potency [6] 2.52 µM
inactive: Potency [1] | Potency [10] | Potency [7] | Potency [5]

Cc1cccc2c1ccc1ccccc12
active: Potency [11] 79.6 µM | Potency [7] 6.33 µM
inactive: Potency [1] | Potency [2] | Potency [3] | Potency [5] | Potency [6]

C1CCSC1
inactive: Potency [1] | Potency [2] | Potency [3] | Potency [4] | Potency [7] | Potency [5] | Potency [6]

C=C1C(CCl)(CCl)C2(Cl)C(Cl)C(Cl)C1(Cl)C2(Cl)Cl (stereo not given)
inactive: Potency [9]
active: Potency [1] 48 µM | Potency [3] 8.53 µM | Potency [8] 11.2 µM | Potency [12] 15.8 µM | Potency [10] 44.3 µM | Potency [11] 1.76 µM | Potency [4] 15.7 µM | Potency [5] 43.1 µM | Potency [6] 0.991 µM

CC(C)(C)c1ccc(OC2CCCCC2O)cc1 (stereo not given)
active: Potency [3] 27.3 µM | Potency [4] 35.6 µM | Potency [7] 35.6 µM
inactive: Potency [1] | Potency [2] | Potency [5]

NCc1ccco1
inactive: Potency [1] | Potency [2] | Potency [3] | Potency [4] | Potency [7] | Potency [5] | Potency [6]

COC1=C(OC)C(=O)C(C/C=C(\C)CC/C=C(\C)CC/C=C(\C)CC/C=C(\C)CC/C=C(\C)CC/C=C(\C)CC/C=C(\C)CC/C=C(\C)CC/C=C(\C)CCC=C(C)C)=C(C)C1=O
inactive: max activation [8] -2.14% | Potency [9] | Potency [12]

O=C1CC[C@@H](C(=O)N[C@H]2C[C@@H]2c2ccccc2)N1
inactive: max activation [8] -3.97% | Potency [9] | Potency [12]

COC1[C@@H](O[C@@H]2O[C@H](C)[C@@H](O[C@H]3C[C@@](C)(O)[C@H](OC(=O)CC(C)C)[C@H](C)O3)[C@H](N(C)C)[C@H]2O)[C@@H](CC=O)C[C@@H](C)[C@@H](O)/C=C/C=C/C[C@@H](C)OC(=O)C[C@H]1OC(C)=O (stereo not given in full)
inactive: max activation [8] -1.32% | Potency [9] | Potency [12]

O=C1c2ccccc2CN2C(=O)c3ccccc3CN12
inactive: max activation [8] -1.83% | Potency [9] | Potency [12]

CC1CCCCN1CCCOC(=O)c1ccccc1 (stereo not given)
inactive: max activation [8] -7.12% | Potency [9] | Potency [12]

O=S(=O)(O)CC(S)CS (stereo not given)
inactive: max activation [8] -6.49% | Potency [9] | Potency [12]

C[S+](CC[C@H](N)C(=O)O)C[C@H]1O[C@@H](n2cnc3c(N)ncnc32)[C@H](O)[C@@H]1O (stereo not given in full)
inactive: max activation [8] -2.9% and 0.617% | Potency [9] | Potency [12]

CC(=O)NC[C@H]1CN(c2ccc(N3CCOCC3)c(F)c2)C(=O)O1
inactive: max activation [8] -2.66% | Potency [9] | Potency [12]

CN(Cc1ccccc1)Cc1ccccc1
inactive: max activation [8] -2.9% | Potency [9] | Potency [12]

O=C(O)/C=C/C(=O)Nc1ccc(S(=O)(=O)Nc2nccs2)cc1
inactive: max activation [8] -4.08% | Potency [9] | Potency [12]

CCCCCCCCCCCC[n+]1ccc2ccccc2c1
inactive: max activation [8] -19.3% | Potency [9] | Potency [12]

C/C(=C\C(=O)OCCCCCCCCC(=O)O)C[C@@H]1OC[C@H](C[C@@H]2O[C@H]2[C@@H](C)[C@H](C)O)[C@@H](O)[C@H]1O
inactive: max activation [8] -5.5% | Potency [9] | Potency [12]

CC[C@@H](C)[C@@H](N)C1=N[C@H](C(=O)N[C@@H](CC(C)C)C(=O)N[C@@H](CCC(=O)O)C(=O)N[C@@H](C(=O)N[C@@H]2CCCCNC(=O)[C@@H](CC(N)=O)NC(=O)[C@@H](CC(=O)O)NC(=O)[C@@H](Cc3cnc[nH]3)NC(=O)[C@@H](Cc3ccccc3)NC(=O)[C@@H]([C@H](C)CC)NC(=O)[C@@H](CCCN)NC2=O)[C@@H](C)CC)CS1 (X1-LE[d(aIle)][dK][dOrn][dI][dF][dH][dD][dN]; lactam 4-C)
inactive: max activation [8] -0.877% | Potency [9] | Potency [12]
